This is a sample that favours compounds with a hit; in the whole collection about 7.5% have one here.
ELG1 genotox: qHTS screen for small molecules that induce genotoxicity in human embryonic kidney (HEK293T) cells expressing luciferase-tagged ELG1 | HEK293T ELG1-luciferase reporter, luminescence, 16 h | Potency, µM (titrated, usually from 46 µM), without a hit: at the top dose activity change, positive = activation, usual class: activators | hit rate 1.3% among 330,000 | AID 504466, 2011; further: % of control where 0% means no effect; nearly all actives have a fitted effect of over 60% in size
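ELG1-luciferase HEK293T cells, 2,000/well; compound pinned in; 16 hr, 37 °C, 5% CO2; ONE-Glo, 30 min RT; luminescence on CCD imager.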
Rab9 prom act: qHTS Assay for Rab9 Promoter Activators. hit rate 2.8% among 320,000. Huh7 Rab9 promoter-luciferase reporter, luminescence, 24 h. Potency, µM (series often up to 9.22 µM), for the others: at the top dose activation, negative = inhibition, usual class: activators; further: % of control where 0% means no effect; nearly all actives have a fitted effect of over 60% in size
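Using Huh7 cells stably transfected with Rab9 promoter–luciferase, compounds were incubated 24 h at 37 °C, 5% CO2; luciferase luminescence was read 10 min after reagent addition.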
NPC1 promoter act: qHTS Assay for NPC1 Promoter Activators; Huh7 NPC1 promoter luciferase reporter, 24 h; Potency, µM (titrated, usually from 9.22 µM), inactives show top-dose activation, actives largely listed as activators; hit rate 2.4% among 320,000; further: % of control where 0% means no effect; nearly all actives have a fitted effect of over 60% in size
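In 1536-well qHTS, Huh7 cells harboring an NPC1 promoter–luciferase construct received compound for 24 h; activation was quantified by luminescence following luciferase reagent addition.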
Luc counter: Counterscreen for Luciferase (Kinase-Glo TM) Inhibition; Luciferin 4-monooxygenase (Photuris pensylvanica), Q27757; Kinase-Glo luciferase, ATP luminescence, 8 min; Potency, µM (doses to about 38.3 µM), for inactives: top-dose activity change, negative = inhibition, hits mostly inhibitors; hit rate 0.28% among 200,000; further: on the % scale 0 is the no-effect control and ±100 the full control effect; nearly all actives have a fitted effect of over 60% in size
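Kinase-Glo luciferase light output from ATP and luciferin was measured with 10 uM ATP, within the enzyme's linear range. Buffer: 50 mM imidazole pH 7.2, 50 mM KCl, 7 mM MgCl2, 0.01% Tween 20, 0.05% BSA; luminescence read after 8 min at ambient temperature.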
SMN2 splice enh: qHTS Assay for Enhancers of SMN2 Splice Variant Expression. hit rate 2.8% among 210,000. HEK293 SMN2-luciferase splicing reporter, luminescence, 30-36 h. Potency, µM (doses to about 46.1 µM), for the others: at the top dose activity change, positive = activation, usual class: activators. AID 1458, 2008; further: % of control where 0% means no effect; nearly all actives have a fitted effect of over 55% in size
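HEK293 cells carry an SMN2 […]–luciferase reporter in which exon 7 inclusion puts luciferase in frame. Cells were plated 10-12 h before compound addition, then incubated 30-36 h at 37C. ONE-Glo luminescence was read; sodium butyrate at 4.5 mM final served as control.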
FLuc counter: qHTS profiling assay for firefly luciferase inhibitor/activator using purifed enzyme and Km concentrations of substrates (counterscreen for miR-21 project). purified FLuc, Km substrates, luminescence inhibition. hit rate 6.9% among 360,000. Potency, µM (doses to about 57.5 µM), for the others: at the highest dose activity change, negative = inhibition, most hits filed as inhibitors;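 further: plate controls were vehicle for no effect and reference inhibitor for full effect; nearly all actives have a fitted effect of over 55% in size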
Target sequence (P08659 whole entry, looked up): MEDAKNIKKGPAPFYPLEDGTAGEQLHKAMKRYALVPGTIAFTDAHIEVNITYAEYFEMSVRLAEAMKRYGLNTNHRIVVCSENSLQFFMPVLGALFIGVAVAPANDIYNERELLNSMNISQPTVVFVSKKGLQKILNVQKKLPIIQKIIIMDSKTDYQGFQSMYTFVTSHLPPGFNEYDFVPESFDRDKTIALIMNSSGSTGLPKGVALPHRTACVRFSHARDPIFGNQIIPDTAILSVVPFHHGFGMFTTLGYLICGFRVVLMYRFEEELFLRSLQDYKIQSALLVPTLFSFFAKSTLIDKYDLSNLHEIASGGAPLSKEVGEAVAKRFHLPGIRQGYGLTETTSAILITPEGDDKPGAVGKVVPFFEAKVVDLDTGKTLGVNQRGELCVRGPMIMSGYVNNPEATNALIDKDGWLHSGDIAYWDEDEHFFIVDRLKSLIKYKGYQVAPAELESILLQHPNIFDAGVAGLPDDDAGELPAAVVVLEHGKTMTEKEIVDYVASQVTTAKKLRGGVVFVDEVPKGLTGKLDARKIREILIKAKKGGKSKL
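Purified P. pyralis luciferase, 10 nM final, with Km-level 10 uM D-luciferin and 10 uM ATP in 50 mM Tris acetate pH 7.5, 10 mM Mg acetate, 0.01% Tween-20, 0.05% BSA; 6-point qHTS titration about 60 µM downward; luminescence read.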
Starred values were filed as active, the others as inactive; ? = inconclusive; . = no result shown. The call rests on the fitted dose curve; in most records, active means well fitted curve in the direction sought with a large enough effect; inconclusive means small, poorly fitted or top-dose-only effect, or another doubt; inactive means no such curve, though single readings can be large; an effect the other way counts as inactive or inconclusive. Potency means the concentration at half of the fitted maximal effect.

SMILES | ELG1 genotox | Rab9 prom act | NPC1 promoter act | Luc counter | SMN2 splice enh | FLuc counter
COc1ccc(OC(C)C(=O)NCc2nc(-c3ccc(Cl)cc3)no2)cc1 (stereo not drawn) | . | . | . | . | -90.4% | -13.5%
Cc1ccc(C(=O)Nc2ccc(SC(F)F)cc2)s1 | ? | 1.26µM* | 2.82µM* | -1.4% | 7.08µM* | 6.75µM*
Cc1cccc(NC(=O)CCc2c(C)nc3nc(CNC(=O)c4cccc(F)c4)nn3c2C)c1 | . | . | . | . | 3.5% | 0.2%
CC(C(=O)N1CCN(C(=O)c2ccco2)CC1)n1sc2ccccc2c1=O (stereo not drawn) | 2.1% | -0.5% | 0.3% | . | . | 4.6%
Cc1cc(C(=O)Nc2nc3c(s2)CCCC3)cs1 | ? | 1µM* | ? | ? | ? | 0.601µM*
COc1ccc(C(=O)c2cn(Cc3cccc(C)c3)c3cc4c(cc3c2=O)OCO4)cc1 | . | . | . | . | 19.8% | -1.3%
Cc1nn(-c2ccccc2)c2sc(C(=O)N3CCCCC3)cc12 | . | . | . | -0.2% | ? | 19µM*
Cc1ccc(NC(=O)Cn2c(=O)n(Cc3ccc4c(c3)OCO4)c(=O)c3ccccc32)c(C)c1 | . | . | . | . | -4.8% | -2.8%
O=C1c2cccc3cccc(c23)C(=O)N1CC1CCN(CC(O)COc2ccc3ccccc3c2)CC1 (stereo not drawn) | 7.6% | -0.2% | ? | -1.8% | 10.0% | 12µM*
CCn1c(C)nc2cc(C(=O)N/N=C(\C)c3ccccc3O)ccc21 | 4.9% | ? | ? | 6.6% | ? | 13.5µM*
Cc1csc(NC(=O)c2cc(C)nc3ccccc23)n1 | -7.2% | -1.8% | -6.8% | -0.9% | -0.9% | -9.4%
Nc1ccc(NC(=O)NC2CCCCC2)cc1 | ? | ? | 24.0% | -2.2% | . | ?
CC1OCC23CC[C@@]4(C)CCC(C)(C)C[C@H]4[C@]2(C)CCC12C3CC[C@@]1(C)C2C(=O)CC(=O)[C@@H]1C (stereo partly drawn) | . | . | . | -1.0% | -5.5% | .
Oc1c(N=Nc2ccc(F)cc2)ccc2ccccc12 | 2.06µM* | 4.47µM* | 3.16µM* | . | . | 0.601µM*
O=C(Nc1cccc(-c2cn3ccccc3n2)c1)C1CC1 | ? | 3.3% | 26.3% | -2.4% | ? | 13.5µM*
Cc1c(-c2nc(-c3ccc4c(c3)[nH]c(=O)n4C)no2)cccc1[N+](=O)[O-] | . | . | . | . | . | -0.5%
Cc1ccc(/C=C/C(=O)Nc2ccc(N(C)C)cc2)o1 | ? | ? | ? | 7.6% | 14.1µM* | 3.01µM*
COc1ccc(S(=O)(=O)Nc2cccc(-c3ccc(N4CCOCC4)nn3)c2)cc1F | . | . | . | . | . | 6.75µM*
Cc1cc(C)n(-c2nnc(Nc3ccc(C)c(C)c3)c3ccccc23)n1 | . | . | . | . | -1.6% | ?
CCOCCCNC(=O)Cn1nc(CC)n2c(cc3c(OC)cccc32)c1=O | . | . | . | . | 7.6% | 1.2%
CCc1nnc2c3ccccc3nc(Nc3ccccc3OC)n12 | . | . | . | . | -6.0% | 1.3%
N#C/C(=C/c1ccccc1)C(=O)NCc1ccccc1 | 9.0% | -9.4% | -2.0% | -0.4% | -13.2% | ?
Cc1ccc(C(=O)Nc2ccc(F)cc2)o1 | 12.9% | 25.6% | 22.7% | -7.3% | 9.2% | ?
Cc1ccnc(NC(=O)/C=C/c2ccccc2[N+](=O)[O-])c1 | 2.59µM* | 0.562µM* | 2µM* | -29.2% | 2.82µM* | 3.38µM*
Cc1cc(NS(=O)(=O)c2ccc(NS(=O)(=O)c3ccc(Br)cc3)cc2)no1 | 1.4% | -2.9% | -3.0% | . | . | 0.5%
SMILES | ELG1 genotox | Rab9 prom act | NPC1 promoter act | Luc counter | SMN2 splice enh | FLuc counter
COC(=O)c1ccc(-c2nc3ccccc3[nH]2)cc1 | ? | 0.501µM* | 0.708µM* | ? | 8.91µM* | 1.69µM*
Cc1cc(C)c(S(=O)(=O)Nc2ccc(-c3ccc(N4CCCCCC4)nn3)cc2)cc1C | . | . | . | . | . | -17.9%
Cc1cccc(C(=O)Nc2nc3c(s2)CCCC3)c1 | . | . | . | . | . | 1.35µM*
Cc1c2cnn(-c3ccccc3)c(=O)c2c(C)n1CC(=O)N1CCN(c2ccc(F)cc2)CC1 | . | . | . | . | -15.4% | -4.3%
Cc1cccc(NC(=S)NC(=O)C2CC2)c1 | ? | 20.3% | 27.4% | . | . | ?
COc1ccccc1C(=O)Nc1nnc(SCC(=O)NCc2ccco2)s1 | 2.31µM* | 2.24µM* | 3.16µM* | . | . | 3.38µM*
COc1cc(OC)cc(-c2sc3ccc(OC)cc3c2C#CC2(N)CCCCC2)c1 | -4.4% | . | . | . | . | .
CCSc1nnc(NC(=O)c2ccccc2)s1 | ? | 3.16µM* | 3.55µM* | -5.2% | 11.2µM* | 13.5µM*
C/C(=N/NC(=O)c1ccc(C)s1)c1cccc(NC(=O)COc2ccc(Cl)cc2Cl)c1 | 17.0% | 0.501µM* | 0.562µM* | -1.6% | 5.5% | 2.13µM*
CCOc1ccc(-n2nnnc2-c2nc3ccccc3s2)cc1 | 18.4µM* | 2.51µM* | ? | -5.4% | -55.2% | 2.13µM*
O=c1cc(O)c2sc3nc(C(F)(F)F)c4c(c3c2[nH]1)CCCCC4 | 3.9% | 2.6% | 0.9% | 1.3% | -12.7% | 19µM*
O=C(NCc1ccc(F)cc1)c1cnn2ccccc12 | ? | 2µM* | 3.16µM* | -3.8% | 12.6µM* | 12µM*
Nc1c(C(=O)Nc2ccc3c(c2)OCCO3)nnn1Cc1cccc(Cl)c1 | 11.6% | ? | ? | . | . | ?
O=C(Cn1nc(-c2ccc(Cl)cc2)ccc1=O)NCc1ccccc1Cl | . | . | . | . | . | -11.0%
COc1cc(NC(=O)CC(C)S(=O)(=O)c2ccc3c(c2)CCN3C(C)=O)cc(OC)c1OC (stereo not drawn) | . | . | . | . | . | -2.6%
CC(C)(C)n1cnc2cc(NCc3ccccc3Cl)ccc21 | . | . | . | . | 28.6% | 13.5µM*
O=C(/C=C/C(=O)N1CCc2ccccc2C1)N1CCc2ccccc2C1 | -2.1% | -2.1% | -0.4% | . | . | -2.9%
CC(=O)c1cc(-c2ccccc2)n(CCC(=O)NC(C)c2ccccc2)c1C (stereo not drawn) | . | . | . | . | . | 4.2%
COc1ccc(S(=O)(=O)c2c(Nc3c(C)cccc3C)sc(C(=O)c3ccc4c(c3)OCO4)c2N)cc1 | . | . | . | . | . | -2.3%
c1ccc(-c2ccc(-c3nc(-c4ccncc4)no3)cc2)cc1 | 1.64µM* | 0.141µM* | ? | -16.5% | ? | 0.601µM*
COc1cc(C)c(C)cc1S(=O)(=O)Nc1cccc(-c2ccc(N3CCOCC3)nn2)c1 | . | . | . | . | . | 26.9µM*
COc1ccc(C)cc1Nc1n[n+](-c2ccccc2)c(-c2ccc(N(C)C)cc2)s1 | -3.6% | -7.2% | -21.4% | . | . | 0.5%
CSc1ccccc1NC(=O)C(=O)c1c[nH]c2ccccc12 | 12.3% | ? | 25.8% | -0.3% | ? | 15.1µM*
Cc1cc(C(=O)CN2C(=O)c3cccc(N)c3C2=O)c(C)n1Cc1cccs1 | 2.91µM* | 1.12µM* | 1.26µM* | -2.4% | 8.91µM* | 1.07µM*
Cc1cc2nc(-c3ccc(=O)[nH]c3)n(C)c2cc1C | 10.0% | 11.7% | 5.4% | . | . | 16.9µM*
O=C(Nc1ccc(F)c(Cl)c1)Nc1c[nH]c(=O)[nH]c1=O | . | . | . | . | . | -3.7%

Screens deposited in PubChem by National Center for Advancing Translational Sciences (NCATS).
